Experimental findings from PubChem BioAssay AID743025 (Vanderbilt Specialized Chemistry Center, 2013) are described below.

Each structure is given as a SMILES string. A number with no mark means an inactive call. Active and inactive are the calls of the source.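 How the source made its calls: active means IC50 below 10 µM at human M5 in a calcium flux test, acting as a negative modulator; inactive means the rest.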

Muscarinic acetylcholine receptor M5 (Homo sapiens), sequence (P08912 whole entry, looked up): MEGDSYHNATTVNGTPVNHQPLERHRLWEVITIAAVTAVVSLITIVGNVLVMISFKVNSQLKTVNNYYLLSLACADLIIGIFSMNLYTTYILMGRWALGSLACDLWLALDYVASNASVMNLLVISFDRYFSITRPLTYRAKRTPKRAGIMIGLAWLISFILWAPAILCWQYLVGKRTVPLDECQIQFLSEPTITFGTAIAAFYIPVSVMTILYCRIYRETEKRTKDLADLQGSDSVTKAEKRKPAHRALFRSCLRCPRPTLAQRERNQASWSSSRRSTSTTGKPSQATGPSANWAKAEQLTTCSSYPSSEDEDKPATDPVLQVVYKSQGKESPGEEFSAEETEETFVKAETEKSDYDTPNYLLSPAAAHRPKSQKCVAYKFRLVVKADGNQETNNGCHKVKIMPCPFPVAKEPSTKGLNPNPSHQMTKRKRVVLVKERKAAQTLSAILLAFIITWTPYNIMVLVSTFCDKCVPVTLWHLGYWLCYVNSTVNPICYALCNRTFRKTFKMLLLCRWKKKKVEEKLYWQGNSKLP

This assay has as its target Muscarinic acetylcholine receptor M5 (Homo sapiens) (UniProt P08912). Briefly: inhibition of ACh-evoked M5 calcium signal – cell-based, single concentration, human M5 (AID 743025). To be noted: CHO-K1 hM5, ACh EC80 calcium flux, Fluo-4; at 10 µM; active compounds read low. For orientation: A change in cytosolic calcium serves as a functional read-out for many receptors and channels.
For `O=C(c1ccc(F)c(F)c1)N1CCN2C(=O)c3ncccc3C12c1ccccc1` (stereo unspecified), the activity remaining is 66.4%.

In the case of `O=C(c1ccc(C(F)(F)F)cc1)N1CCN2C(=O)c3ccccc3C12c1ccccc1` (stereo unspecified), the activity remaining is 1.06% (active).

For the molecule `O=C(c1ccncc1)N1CCN2C(=O)c3ccccc3C12c1ccccc1` (stereo unspecified), the activity remaining is 98.6%. As for `Clc1ccc(C2(c3ccccc3)CCCN2)cc1` (stereo unspecified), the activity remaining is 68.9%. On to `O=C1c2ccccc2C(c2ccccc2)N1c1ccccc1` (stereo unspecified), for which the activity remaining is 82.3%. On to `O=C1c2ccccc2C2(c3ccccc3)NCCN12` (stereo unspecified), for which the activity remaining is 89.3%. In the case of `Cc1ccc(C23c4ccccc4C(=O)N2CCN3C(=O)c2ccccc2)cc1` (stereo unspecified), the activity remaining was 53.2% (active). For `O=C(c1ccc(OC(F)(F)F)cc1)N1CCN2C(=O)c3ccccc3C12c1ccc(Cl)cc1` (stereo unspecified), the activity remaining was 1.2% (active).

As for `O=C(c1ccccc1)N1CCCC1c1ccccc1` (stereo unspecified), the activity remaining is 88.8%. As to `CSc1cccc(NC(=S)N2CCN3C(=O)c4ccccc4C32c2ccccc2)c1` (stereo unspecified), the activity remaining was 77.7%. Turning to `O=C(c1ccc(OC(F)(F)F)cc1)N1CCN2C(=O)c3ncccc3C12c1ccccc1` (stereo unspecified), the activity remaining is 73.1%. As for `O=C(c1cccc(C(F)(F)F)c1)N1CCN2C(=O)c3ncccc3C12c1ccccc1` (stereo unspecified), the activity remaining was 76.6%. On to `Cc1cccc(C(=O)N2CCN3C(=O)c4ccccc4C23c2ccccc2)c1` (stereo unspecified), for which the activity remaining is 52.7% (active). Take `O=C(Nc1cccc(C(F)(F)F)c1)N1CCN2C(=O)c3ccccc3C12c1ccccc1` (stereo unspecified): the activity remaining is 76.4%. With `O=C(c1ccc(SC(F)(F)F)cc1)N1CCN2C(=O)c3ccccc3C12c1ccc(F)cc1` (stereo unspecified), the activity remaining is -0.72% (active). For the molecule `O=C(c1ccc(SC(F)(F)F)cc1)N1CCCN2C(=O)c3ccccc3C12c1ccc(Cl)cc1` (stereo unspecified), the activity remaining is 78.5%. As to `Cc1ccc(C(=O)N2CCCN3C(=O)c4ccccc4C23c2ccc(Cl)cc2)cc1` (stereo unspecified), the activity remaining was 74.8%. `O=C(c1ccccn1)N1CCN2C(=O)c3ccccc3C12c1ccccc1` (stereo unspecified): the activity remaining is 100%.

With `O=C(c1ccc(F)cc1Cl)N1CCN2C(=O)c3ccccc3C12c1ccccc1` (stereo unspecified), the activity remaining was 64.1%. For `COc1ccccc1NC(=O)N1CCN2C(=O)c3ccccc3C12c1ccccc1` (stereo unspecified), the activity remaining is 86.6%. `O=C(c1ccc(F)cc1F)N1CCN2C(=O)c3ccccc3C12c1ccccc1` (stereo unspecified): the activity remaining was 69%. For the molecule `O=C(c1ccc(F)c(F)c1)N1CCCN2C(=O)c3ccccc3C12c1ccc(Cl)cc1` (stereo unspecified), the activity remaining was 80.4%.

Regarding `O=C(Nc1cccc(Cl)c1)N1CCN2C(=O)c3ccccc3C12c1ccccc1` (stereo unspecified), the activity remaining is 83%.

For `O=C(Nc1ccccc1)N1CCN2C(=O)c3ccccc3C12c1ccccc1` (stereo unspecified), the activity remaining is 85.4%. The same measure for `O=C(c1ccc(SC(F)(F)F)cc1)N1CCN2C(=O)c3ncccc3C12c1ccccc1` (stereo unspecified): 62.1%.

As for `O=C(NCCNC(=O)c1ccccc1C(=O)c1ccc(F)cc1)c1ccccc1`, the activity remaining is 86.1%. As for `Cc1ccc(C(=O)N2CCN3C(=O)c4ccccc4C23c2ccc(F)cc2)cc1` (stereo unspecified), the figure is 67.9%. Take `O=C(c1ccc(SC(F)(F)F)cc1)N1CCN2C(=O)c3ccccc3C12c1ccc(Cl)cc1` (stereo unspecified): the activity remaining is 4.43% (active).

For `COc1ccc(C23c4ccccc4C(=O)N2CCN3C(=O)c2ccccc2)cc1` (stereo unspecified), the activity remaining is 73%. Take `O=C1c2ccccc2C2(c3ccccc3)N1CCN2S(=O)(=O)c1cccc(C(F)(F)F)c1` (stereo unspecified): the activity remaining was 80%.

For the molecule `O=C1c2ccccc2C2(c3ccccc3)Nc3ccccc3N12` (stereo unspecified), the activity remaining was 81.8%. Consider `Cc1ccc(C(=O)N2CCN3C(=O)c4ccccc4C23c2ccc(C)cc2)cc1` (stereo unspecified), for which the activity remaining was 49.1% (active). For the molecule `COc1ccc(C23c4ccccc4C(=O)N2CCN3C(=O)c2cccc(F)c2)cc1` (stereo unspecified), the activity remaining was 57.4% (active). On to `O=C(c1ccc(OC(F)(F)F)cc1)N1CCN2C(=O)c3ccccc3C12c1ccc(F)cc1` (stereo unspecified), for which the activity remaining was 69.4%. With `O=C(c1ccc(F)c(F)c1)N1CCc2ccccc2C1c1ccc(Cl)cc1` (stereo unspecified), the activity remaining was 67.4%. `COc1ccc(C23c4ccccc4C(=O)N2CCN3C(=O)c2ccc(F)cc2)cc1` (stereo unspecified): the activity remaining is 62.4%.
